Screens (PubChem)
The list is not random: actives were taken first. Their share in the collection is about 2.6%.
GLP1R cytotox: qHTS of GLP-1 Receptor Inverse Agonists: Cytotox Screen; actives 0.13% (n = 410,000); HEK293 cAMP-luciferase reporter cells, luminescence, 24 h; Potency, µM (doses to about 38.3 µM), hits mostly inhibitors;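 further: loss of luciferase light is scored as toxicity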
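Seeding density was 200 cells/uL; after overnight-length (12 h) culture, 23 nL compounds went on for 24 h at 37 °C. Readout used a luciferase detection reagent, luminescence taken after 12 min at room temperature.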
GLP1R inv ag: qHTS of GLP-1 Receptor Inverse Agonists (Inhibition Mode); actives 1.6% (n = 410,000); HEK293 GLP-1R CRE-luciferase, luminescence, 24 h; GLP-1R form is constitutively active; Glucagon-like peptide 1 receptor (Homo sapiens), P43220; AID 624417, 2012; Potency, µM (titrated, usually from 38.3 µM), actives largely listed as inhibitors; further: nearly all actives have a fitted effect of over 55% in size
Target sequence (P43220 whole entry, looked up): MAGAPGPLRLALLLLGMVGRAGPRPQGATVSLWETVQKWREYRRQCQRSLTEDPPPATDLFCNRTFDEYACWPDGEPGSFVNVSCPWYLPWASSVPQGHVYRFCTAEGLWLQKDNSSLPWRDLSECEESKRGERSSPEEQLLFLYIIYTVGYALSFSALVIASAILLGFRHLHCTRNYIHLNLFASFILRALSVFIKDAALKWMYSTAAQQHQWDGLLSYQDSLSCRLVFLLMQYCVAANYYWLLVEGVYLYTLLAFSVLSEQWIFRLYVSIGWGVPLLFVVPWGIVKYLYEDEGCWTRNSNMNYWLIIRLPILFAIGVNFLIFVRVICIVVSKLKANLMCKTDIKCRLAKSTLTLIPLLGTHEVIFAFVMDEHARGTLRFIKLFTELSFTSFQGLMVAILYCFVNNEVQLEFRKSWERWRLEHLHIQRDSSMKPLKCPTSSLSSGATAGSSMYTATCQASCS
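Inverse agonists were sought by their lowering of basal cAMP reporter luciferase output in HEK293 cells stably carrying constitutively active human GLP-1R, after 24 h compound treatment.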
BRCA1 expr up: qHTS Assay to Identify Small Molecule Activators of BRCA1 Expression; MCF7-BRCA1-FFLuc reporter, luminescence, 48 h; response scale: scaled: vehicle 0%, 10 µM genistein 100%; Potency, µM (doses to about 46.1 µM), usual class: activators; actives 1.1% (n = 380,000); further: nearly all actives have a fitted effect of over 80% in size
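MCF7-BRCA1-FFLuc cells, 2000/well in phenol-red-free MEM, attached 2 h then treated 48 h at 37 C. Luciferase luminescence read 15 min after reagent; normalized to genistein maximum activation (10microM) and DMSO, concentration-response fitted.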
GLP1R ag: qHTS of GLP-1 Receptor Agonists; Glucagon-like peptide 1 receptor (Homo sapiens), P43220; HEK293 GLP-1R CRE-luciferase, luminescence, 4-6 h; cells express a hypersensitive GLP-1R form; Potency, µM (series often up to 45.6 µM), actives largely listed as activators; actives 0.007% (n = 380,000); AID 624172, 2012
Large screens that a line does not name were inactive. The call rests on the fitted dose curve; in most records, active means well fitted curve in the direction sought with a large enough effect; inconclusive means small, poorly fitted or top-dose-only effect, or another doubt; inactive means no such curve, though single readings can be large; an effect the other way counts as inactive or inconclusive.

CCCCOc1ccc(C(=O)NCC(=O)N2CC(C)CC(C)C2)cc1 (stereo not drawn)	GLP1R inv ag 11µM
Cc1ccsc1C(=O)N1CCc2ccccc2C1	GLP1R inv ag inconclusive
OCCc1ccc(O)c(-n2nc3ccccc3n2)c1	BRCA1 expr up 11.2µM
O=C(c1ccco1)N1CCN(c2ccc(N3CCCCC3)nn2)CC1	BRCA1 expr up 10µM
COC(=O)c1ccc(/C=N/Nc2nc3ccccc3[nH]2)cc1	BRCA1 expr up 3.2µM
NC(=O)c1cc2ccncc2c2ccccc12	GLP1R inv ag 1µM
CC(=O)Oc1c(C)cc(OCC(O)CNC(C)C)c(C)c1C (stereo not drawn)	none (no result: GLP1R cytotox, GLP1R inv ag, BRCA1 expr up)
CSCCC1NC(=S)N(Cc2ccccc2)C1=O (stereo not drawn)	GLP1R inv ag 10µM
Cc1nc(-c2ccccc2)sc1C(=O)O	none
CCc1nn(CC(=O)NCCCN(CC(C)C)CC(C)C)c(=O)c2cc3sc(C)cc3n12	none (no result: BRCA1 expr up, GLP1R ag)
CC(/C=N\NC(=O)c1cc(C)oc1C)=C\c1ccccc1	BRCA1 expr up 2µM
Cc1cc(C)nc(NS(=O)(=O)c2ccc(NC(=O)C3(c4ccccc4)CCCC3)cc2)n1	none
CN1C(=S)N(c2cccnc2)C(=O)/C1=C\c1ccc(N(C)C)cc1	GLP1R cytotox 10µM, GLP1R inv ag inconclusive
CCCN(CCC)S(=O)(=O)c1ccc(N2CCCC2=O)c([N+](=O)[O-])c1	none
Cc1nnc(NC(=O)c2ccccc2)s1	none (no result: BRCA1 expr up, GLP1R ag)
CC(=O)/C=C\c1cn(-c2ncc(C(F)(F)F)cc2Cl)c2ccccc12	GLP1R inv ag inconclusive
Nc1cc(Cl)nc(N/N=C/c2ccc([N+](=O)[O-])cc2)n1	none
O=C(CC1C(=O)N(c2ccccc2)C(=S)N1c1ccccc1)c1ccc(Br)cc1 (stereo not drawn)	GLP1R inv ag 11µM
Cc1cc(C(=O)NNc2c(Cl)cccc2Cl)no1	GLP1R inv ag 2.5µM
Cc1cc(C(=O)NNc2ccc(F)cc2)no1	GLP1R cytotox inconclusive, GLP1R inv ag 5µM
N#Cc1c(N)[nH]c(C(=O)c2ccccc2)c1-c1ccc(Cl)cc1	none
CCCN1C(=O)c2ccc(C(=O)Nc3cc(C)ccc3O)cc2C1=O	none
Cn1c(SCC(=O)Nc2ncc(C(F)(F)F)cc2Cl)nnc1-c1ccc(Cl)cc1	none
CC(C)Cn1c(SCC(=O)N2CCCc3ccccc32)nc2ccccc2c1=O	GLP1R inv ag 2.51µM
CCOC(=S)NC(=O)c1sc2ccccc2c1Cl	none
Cc1ccc(C(C)(C)C)cc1S(=O)(=O)Nc1nc2ccccc2nc1Cl	GLP1R inv ag 10µM
CN(C)c1ccc(/C=C/c2ccnc3cc(Cl)ccc23)cc1	none (no result: GLP1R cytotox, GLP1R inv ag, GLP1R ag)
O=C(CSCc1ccc(F)cc1)N1CCN(c2ccc(Cl)cc2)CC1	GLP1R inv ag inconclusive (no result: BRCA1 expr up, GLP1R ag)
Cc1nnc(SCc2cccc3ccccc23)s1	BRCA1 expr up 1.26µM
CCc1cc(C(=O)Nc2cc(S(=O)(=O)N(CC)CC)ccc2N2CCOCC2)sc1C	GLP1R inv ag 7.94µM
CCc1ccc(C(C)NC(=O)C2(C)CC2(Br)Br)cc1 (stereo not drawn)	GLP1R inv ag 10µM
CN(C)c1ccc(/C=C2/CCc3ccccc32)cc1	none (no result: GLP1R cytotox, GLP1R inv ag, GLP1R ag)
O=C(NCCc1ccccc1)c1nnc(Cc2cccc(F)c2)o1	none (no result: BRCA1 expr up, GLP1R ag)
Cc1ccc(NC(=O)C(OC(=O)c2ccc(O)cc2)c2ccccc2)cc1Cl (stereo not drawn)	none
O=C(CCN1CCCC1=O)NC1CCCc2c1cnn2-c1ccc(F)cc1F (stereo not drawn)	none
COC(=O)c1[nH]c2cc(C)ccc2c1NC(=O)CN1CCOCC1	none
C#CC(=O)N(c1cc(OC)ccc1OC)C(C(=O)NC1CCCC1)c1cccs1 (stereo not drawn)	GLP1R cytotox 5.01µM, GLP1R inv ag 7.94µM
C=CCNC(=O)NC(=O)COC(=O)CC(NC(N)=O)c1ccc(Cl)cc1 (stereo not drawn)	none
NC(=O)Nc1cccc2ccccc12	none
CSc1ccc(NC(=O)Nc2cccn(Cc3ccccc3F)c2=O)cc1	GLP1R inv ag inconclusive
COc1ccc(C=Cc2ccc3ccccc3n2)c(OC)c1	GLP1R inv ag 4.47µM
COc1ccc(CCNC(=O)c2sc3cc(C)ccc3c2Cl)cc1	none
C/C(=N\OCc1ccc(C#N)cc1)c1ccccc1	BRCA1 expr up inconclusive
O=C(CCSc1ccccc1)Nc1ccc(OCc2ccccc2)cc1	BRCA1 expr up 11.2µM
CN(C(=O)c1cccc(COc2ccc(Cl)cc2Cl)c1)c1ccccc1	GLP1R inv ag inconclusive
CCOC(=O)NNC(=O)c1[nH]c2ccc(Br)cc2c1-c1ccccc1	GLP1R cytotox inconclusive, GLP1R inv ag 10µM
O=[N+]([O-])c1cc(S(=O)(=O)Nc2ccccc2)ccc1N1CCN(c2ccccc2)CC1	GLP1R cytotox inconclusive, GLP1R inv ag inconclusive
CN(C)S(=O)(=O)c1cccc(NC(=O)c2cccc(S(=O)(=O)N3CCCCC3)c2)c1	none
Cc1ccnc(NC(=O)Nc2cccc(F)c2)n1	BRCA1 expr up 1µM
O=c1cc(-c2ccccc2)nc2cc(-c3ccc(Br)cc3)[nH]n12	none
O=C(NCc1ccccc1)c1cc(C2CCCCN2S(=O)(=O)c2cccs2)on1 (stereo not drawn)	none
Cc1cccc(NC(=O)CSc2nc3ccccc3c3nc(CCc4c(C)n[nH]c4C)nn23)c1	GLP1R cytotox 5µM, GLP1R inv ag inconclusive
CCCCCCN1CCN(C2CN(Cc3ccc([N+](=O)[O-])cc3)S(=O)(=O)C2)CC1 (stereo not drawn)	GLP1R cytotox inconclusive, GLP1R inv ag inconclusive
Cc1ccc(OCCn2c(CCNC(=O)C(C)C)nc3ccccc32)cc1	GLP1R inv ag 7.94µM
C#CCn1c(C)cc(C)c(S(=O)(=O)c2ccccc2)c1=O	BRCA1 expr up 13µM
Cc1nc2sc(C(N)=O)c(N)c2c(C)c1CC(=O)c1ccccc1	GLP1R inv ag inconclusive, BRCA1 expr up 11.2µM
O=C(Nc1ccc(Cl)cc1)N1CCC(CO)(Cc2ccccc2)CC1	GLP1R inv ag 7.9µM
Cc1ccc(C2CC(=O)NC(SCc3ccccc3)=C2C#N)cc1 (stereo not drawn)	GLP1R inv ag 8.9µM
S=C1Cc2ccccc2N1	GLP1R inv ag 1µM
C[N+]1(C)CCN(C[C@@](O)(c2ccccc2)C2CCCCC2)CC1	none (no result: GLP1R cytotox, GLP1R inv ag, BRCA1 expr up)
